Results reported in PubChem BioAssay AID504892 (The Scripps Research Institute Molecular Screening Center, 2011).
Values without a mark were called inactive. Calls of active or inactive are those of the source. How the calls were made is not given here.

Target: sn-1-specific diacylglycerol lipase ABHD11 (Homo sapiens) (UniProt Q8NFV4)
Assay: ABHD11 inhibitors, late-stage follow-up, gel-based ABPP, fluorescence, human isoform (AID 504892)
Conditions: human ABHD11 proteome; at 20 µM (top of the series) unless noted

sn-1-specific diacylglycerol lipase ABHD11 (Homo sapiens), sequence (Q8NFV4 whole entry, looked up, canonical isoform): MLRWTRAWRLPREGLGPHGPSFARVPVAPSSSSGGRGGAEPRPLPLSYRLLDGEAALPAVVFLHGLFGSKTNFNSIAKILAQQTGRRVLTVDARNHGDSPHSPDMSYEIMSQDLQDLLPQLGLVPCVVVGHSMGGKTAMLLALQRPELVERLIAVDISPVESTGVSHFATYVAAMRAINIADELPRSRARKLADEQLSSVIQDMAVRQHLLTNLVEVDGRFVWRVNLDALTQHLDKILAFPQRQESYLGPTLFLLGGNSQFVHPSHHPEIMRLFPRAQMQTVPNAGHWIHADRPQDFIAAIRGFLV

Structure (SMILES) | inhibition
CCC1CCCCN1C(=O)Oc1ccc([N+](=O)[O-])cc1 (configuration not stated) | 0%
CCC1CCCCN1C(=O)n1ncc(C(O)(c2ccccc2)c2ccccc2)n1 (configuration not stated) | 100% [at 0.15 µM] (active)
